KKLEB cytotox: CF airway cell cytotoxicity counter-screen; 360,000 compounds, 0.36% hits; KKLEB CF airway cells viability, ATPlite luminescence, overnight; hits give low values; cells stimulated with P. aeruginosa culture filtrate; activity change (cytotoxicity), % at 5 µM; AID 602141;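 active = corrected activity change at or below -50% at 5 µM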
Peg3 promoter: Peg3 promoter activity inhibition; HeLa PEG-Prom luciferase reporter, luminescence, overnight; inhibition, % at 20 µM; AID 588405; 360,000 compounds, 1.7% hits;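 active = inhibition of at least 50% at 20 µM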
HIF-2a block: HIF-2a inhibition; 786-0 RCC cells HIF-2a reporter, luciferase luminescence, overnight; inhibition, % at 18.8 µM; 360,000 compounds, 0.72% hits;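 active = inhibition of the luminescence signal of 40% or more relative to plate controls, in a single-dose primary screen at 18.75 µM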
TRPM1 prom inh: reduces MITF-dependent TRPM1 promoter luciferase signal | SK-MEL-5 TRPM1 promoter luciferase, 24 h | AID 488899 | inhibition, % at 12.5 µM | 330,000 compounds, 0.83% hits;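 active = mean inhibition across replicates of 60% or more, whatever share of single replicates reaches that level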
CHOP inhibitor: blocks CHOP induction under ER stress; CHO-K1 CHOP-promoter luciferase, tunicamycin-induced, 15-18 h; inhibition, % at 10 µM; 220,000 compounds, 3.8% hits; AID 2732;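 active = compounds that reduced the stress-induced luciferase reporter signal by more than about 70% of percent inhibition, limit read from the data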
CF NFkB block: blocks PAF-induced NF-kB reporter in cystic fibrosis cells. KKLEB NF-kB-GFP reporter, GFP fluorescence overnight. inhibition, % at 5 µM. 360,000 compounds, 0.86% hits;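 active = at least 50% inhibition at 5 µM, scaled per plate between neutral and stimulator controls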;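 also: PAF is a Pseudomonas aeruginosa culture filtrate used as stimulus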
Hits are given with their value; n = inactive; x = not tested or not shown. This is a sample that favours compounds with a hit; in the whole collection about 4.3% have one here.

SMILES	KKLEB cytotox	Peg3 promoter	HIF-2a block	TRPM1 prom inh	CHOP inhibitor	CF NFkB block
COc1ccc(S(=O)(=O)NCc2cc(-c3ccccc3Cl)no2)cc1	n	n	n	n	n	n
Cc1csc(=O)n1CCC(=O)OCC(=O)c1ccc(Br)cc1	n	n	n	n	x	n
O=C(CCCN1C(=O)S/C(=C/C=C/c2ccccc2)C1=O)Nc1ccc(C(=O)O)cc1	n	n	n	n	x	n
O=C(c1ccc(S(=O)(=O)Cc2ccccc2Cl)c([N+](=O)[O-])c1)N1CCN(c2ccccn2)CC1	n	n	n	73.5	n	n
Cc1ccc(S(=O)(=O)N2[C@H](CC(=O)c3cccc4ccccc34)OC[C@@H]2C)cc1	x	x	n	x	x	x
CC1CCCN(C(=O)Cn2nnc(-c3ccc([N+](=O)[O-])cc3)n2)C1 (stereo unspecified)	n	n	n	n	x	n
COc1ccc(S(=O)(=O)N2CCOCC2)cc1NC(=O)Cc1ccc2c(c1)OCCO2	n	n	n	n	x	n
CCCC(/C=C/c1ccc(OC(C)=O)cc1)=C1/c2ccccc2C(=O)N1c1ccccc1	n	n	n	n	x	n
O=C(c1ccc2ccccc2c1)N1CCN(c2ccc(C(F)(F)F)cn2)CC1	n	n	n	n	89	n
COc1ccc(C(=O)NC(=S)Nc2ccc([N+](=O)[O-])cc2C)cc1OC	n	n	n	n	79	n
CC(NC(=O)CN1C(=O)NC(Cc2ccccc2)(Cc2ccccc2)C1=O)C12CC3CC(CC(C3)C1)C2 (stereo unspecified)	n	n	n	n	84	n
CC(=O)Nc1nc(C)c(-c2csc(Nc3ccc(O)cc3)n2)s1	n	n	n	n	n	78.1
COc1ccc(C(=O)N/C(=C\c2ccc(Cl)cc2)C(=O)NCCN2CCOCC2)cc1	n	n	n	x	x	n
CC1CCC(C(C)C)C(=O)/C1=C/c1ccc(N)cc1 (stereo unspecified)	n	n	n	n	n	n
O=C(N/N=C/c1cc(Br)ccc1O)C(=O)Nc1ccccc1OC(F)(F)C(F)F	n	57	n	66	77	n
Cc1ccc(NC(=O)Cn2c(=O)n(CCCC(=O)NCc3ccco3)c(=O)c3ccccc32)cc1	n	n	n	n	n	n
CC(C)C1C(c2ccccc2)NC(c2ccccc2)CC1(O)c1ccc(F)cc1 (stereo unspecified)	n	n	n	n	80	n
O=C1C=CC(=O)N1c1ccc2c(c1)Cc1cc(F)ccc1-2	n	97	n	n	x	n
O=C(Nc1ccc(N2CCOCC2)cc1)c1ccncc1	n	n	n	n	n	n
O=CN(Cc1nc2ccccc2[nH]1)c1ccc(C(=O)O)cc1	n	n	n	n	x	n
Cc1ccc(S(=O)(=O)CCC(=O)c2cccc([N+](=O)[O-])c2)cc1	n	109.9	n	n	x	n
OCCN1CCN(CC/C=C2/c3ccccc3Sc3ccc(Cl)cc32)CC1	n	87	n	n	x	n
COc1ccc(S(=O)(=O)N(C(=O)c2ccco2)c2cc3sc(=O)oc3c3ccccc23)cc1	n	n	n	n	85	71
CC[C@@]1(C(=O)OC)N[C@H](CN(C)S(=O)(=O)c2ccccc2)[C@@H]2C(=O)N(Cc3ccccc3)C(=O)[C@@H]21	n	n	n	n	x	n
COC(=O)[C@@]1(Cc2ccccc2)[C@@H]2C(=CC(=O)[C@H]2CC(=O)C(=O)N(C)C)CN1C(=O)c1ccccc1	n	n	68	n	n	n
SMILES	KKLEB cytotox	Peg3 promoter	HIF-2a block	TRPM1 prom inh	CHOP inhibitor	CF NFkB block
O=C(Nc1ccccc1O)c1ccc2c(c1)C(=O)N(Cc1ccco1)C2=O	n	64	n	n	x	n
O=C(Nc1ccccc1)Nc1ccc(Br)cc1F	n	n	n	n	n	n
O=C(N/N=C/c1ccccc1O)C1CC(=O)N(c2ccc(F)cc2)C1 (stereo unspecified)	n	52	n	n	x	n
CCN(C(=O)COc1ccc(C)nc1[N+](=O)[O-])C1CCS(=O)(=O)C1 (stereo unspecified)	n	n	n	n	n	n
COc1ccc(NC(=O)/C(C#N)=C/c2c(C)nn(-c3ccc(F)cc3)c2Cl)cc1Cl	n	n	n	n	n	n
FC(F)(F)c1ccc(N2CCN(c3cc(-c4ccccc4)nc4ncnn34)CC2)nc1	n	n	n	n	74	n
CCOc1cc(C)c(C(C)C)cc1S(=O)(=O)n1ccc(C)n1	n	n	n	n	77	n
COc1cc(NC(=O)Cn2c(=O)n(-c3cccc(C)c3)c(=O)c3c(C)c(C)sc32)cc(OC)c1	n	n	n	n	92.4	n
COc1ccc(-c2cnc3c(NC=O)cc(-c4ccc(F)cc4)cn23)cc1OC	-52	n	n	x	x	66
COc1cc(OC)c(C2C=CC(=O)CC2)c(OC)c1 (stereo unspecified)	x	x	n	x	x	x
O=C(N/C(=C\c1ccc(F)cc1)C(=O)N1CCOCC1)c1ccccc1	n	n	n	n	x	n
COc1ccc(CNC(=O)CSc2ccc(Br)cc2)cc1OC	n	n	n	n	n	n
Cc1ccc(S(=O)(=O)N(C(=O)c2ccco2)c2cc3sc(=O)oc3c3ccccc23)cc1	n	n	n	n	n	64
CCCCOC(=O)NC(NCC(O)c1ccccc1)(C(F)(F)F)C(F)(F)F (stereo unspecified)	n	n	n	n	80.6	n
CCc1ccc2c(Cl)c(C(=O)N/N=C/c3c[nH]c4ccccc34)sc2c1	n	n	n	n	71	n
CN(C)CCOCCOc1ccc(Cl)cc1C(C)(C)C	n	n	n	n	n	n
Cc1ccc(Cl)cc1N1CCN(Cc2nnnn2Cc2ccco2)CC1	n	n	n	n	72.4	n
Cc1ccc(/C=N/c2sc3c(c2C#N)CCCCC3)o1	n	n	n	n	77	n
CCCCNC(=O)C[C@@H]1C[C@@]2(C(=O)OCC)CCCC=C2N(Cc2ccc3c(c2)OCO3)C1=O	x	x	n	x	x	x
CC(C(=O)Nc1ccc(Cl)cc1Cl)N1C(=O)NC2(CCCCCCC2)C1=O (stereo unspecified)	n	n	n	n	x	n
O=C(Nc1ccc(Cl)c(C(=O)N2CCOCC2)c1)c1ccccc1	n	n	n	n	x	n
COc1cc(-c2noc(C)c2/C=C/c2ccc(N)cc2)cc(OC)c1OC	n	n	n	63	x	n
CN(CC(=O)Nc1cccc(S(=O)(=O)NC2=NCCC2)c1)Cc1ccccc1Cl	n	n	n	n	x	n
Nc1ncnc2c1ncn2[C@@H]1O[C@H](CNCc2ccccc2OCC(=O)N2CCCCC2)[C@@H](O)[C@H]1O	n	n	n	n	x	n
O=C(c1ccco1)N1CCN(Cc2nnnn2C2CCCCC2)CC1	n	n	n	n	x	n
CC(C)CC1C(=O)N(Cc2cn(CCC3OCCCO3)nn2)CCS(=O)(=O)N1Cc1ccc(-c2ccc(Cl)cc2)cc1 (stereo unspecified)	n	n	n	x	x	n
C=CCSc1nnc(NC(=O)C2CC(=O)N(Cc3ccc(C)cc3)C2)s1 (stereo unspecified)	n	n	n	n	x	n

Source: PubChem
